The source made the active and inactive calls. Unless noted, the rule behind the calls is not given here.

Assay [1] can be described thus: anti-His antibody binders, primary screen, artefact control for SMM control protein annotation, biochemical, small-molecule microarray, 635 nm fluorescence (AID 1128).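 Note: score merges feature fluorescence with signal-to-noise for each printed compound spot.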 To be noted: anti-His Alexa647 antibody binding, higher = more signal.
Assay [2] deals with Human papillomavirus type 1a E7 protein (residues 1-88). Description: HPV1a E7 small-molecule binders, primary screen, biochemical, small-molecule microarray, residues 1-88, 635 nm (AID 1129). To be noted: small-molecule microarray binding, fluorescence 635 nm; higher = more signal.
Assay [3] deals with Focal adhesion kinase 1 (Homo sapiens) (UniProt Q05397). As to the kind of experiment: small-molecule microarray binders of FAK, primary screen, biochemical, 635/667 nm fluorescence, BSA, DTT (AID 1130).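 Note: composite of spot emission at 667 nm and signal to noise over triplicate slides.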 The following applies: PTK2 binding, 635 nm fluorescence, higher = more signal.
Chain of Focal adhesion kinase 1 (Homo sapiens) (Q05397 whole entry, looked up): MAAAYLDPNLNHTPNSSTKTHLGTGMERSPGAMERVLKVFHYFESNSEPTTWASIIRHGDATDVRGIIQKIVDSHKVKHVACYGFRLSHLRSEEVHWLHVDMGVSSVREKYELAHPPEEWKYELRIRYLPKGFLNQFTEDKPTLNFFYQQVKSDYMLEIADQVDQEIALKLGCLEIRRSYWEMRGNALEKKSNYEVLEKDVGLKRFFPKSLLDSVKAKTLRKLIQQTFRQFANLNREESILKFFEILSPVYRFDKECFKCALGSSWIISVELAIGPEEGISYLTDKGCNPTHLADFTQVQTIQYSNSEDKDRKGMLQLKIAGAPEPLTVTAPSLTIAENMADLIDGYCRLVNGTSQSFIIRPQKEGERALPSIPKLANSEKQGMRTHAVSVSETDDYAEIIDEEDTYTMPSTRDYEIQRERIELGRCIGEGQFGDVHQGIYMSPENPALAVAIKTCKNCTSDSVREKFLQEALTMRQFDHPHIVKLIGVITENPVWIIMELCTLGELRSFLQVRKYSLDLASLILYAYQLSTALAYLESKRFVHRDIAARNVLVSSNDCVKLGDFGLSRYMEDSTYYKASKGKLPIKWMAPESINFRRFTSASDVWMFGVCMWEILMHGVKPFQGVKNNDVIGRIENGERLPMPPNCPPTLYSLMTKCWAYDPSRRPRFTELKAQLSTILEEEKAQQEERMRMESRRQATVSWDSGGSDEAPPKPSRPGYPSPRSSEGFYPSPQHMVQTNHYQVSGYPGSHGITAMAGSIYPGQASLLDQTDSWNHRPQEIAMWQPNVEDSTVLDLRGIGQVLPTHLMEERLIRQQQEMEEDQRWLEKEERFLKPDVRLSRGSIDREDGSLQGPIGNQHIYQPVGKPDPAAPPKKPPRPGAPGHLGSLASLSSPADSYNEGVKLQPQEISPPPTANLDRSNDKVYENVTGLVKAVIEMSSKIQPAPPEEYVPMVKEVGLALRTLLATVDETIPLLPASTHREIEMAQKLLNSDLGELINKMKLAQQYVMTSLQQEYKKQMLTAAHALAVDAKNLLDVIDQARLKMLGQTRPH
Assay [4] deals with Fibrinogen (Alexa647-labelled). Description: fibrinogen binders on compound microarrays, profiling panel, artefact control for SMM control-protein annotation, biochemical, small-molecule microarray, 635/667 nm fluorescence (AID 1131).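 Note: z-score merges 667 nm fluorescence with per-spot signal-to-noise over triplicate slides.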 The following applies: fibrinogen-A647 binding fluorescence, higher = more signal.
Assay [5] deals with Follistatin (Homo sapiens) (UniProt P19883). Description: follistatin binders on small-molecule microarrays, primary screen, biochemical, small-molecule microarray, 635/667 nm fluorescence (AID 1132). To be noted: FST binding, 635 nm fluorescence, higher = more signal.
Chain of Follistatin (Homo sapiens) (P19883 whole entry, looked up): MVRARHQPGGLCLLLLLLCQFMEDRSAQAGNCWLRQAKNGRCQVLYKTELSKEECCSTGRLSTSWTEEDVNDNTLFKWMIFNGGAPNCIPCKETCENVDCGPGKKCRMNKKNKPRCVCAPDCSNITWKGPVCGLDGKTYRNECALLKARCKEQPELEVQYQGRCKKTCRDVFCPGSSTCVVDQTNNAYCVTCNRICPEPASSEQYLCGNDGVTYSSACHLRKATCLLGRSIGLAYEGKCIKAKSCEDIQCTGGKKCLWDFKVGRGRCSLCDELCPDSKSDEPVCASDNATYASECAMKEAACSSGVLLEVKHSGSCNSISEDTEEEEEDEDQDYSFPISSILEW
Assay [6] deals with Fibroblast growth factor 2 (Homo sapiens) (UniProt P09038). Description: FGF2 binders on small-molecule microarrays, primary screen, biochemical, small-molecule microarray, 635/667 nm fluorescence (AID 1133). To be noted: small-molecule microarray binding, FGF2, fluorescence 635/667; higher = more signal.
Chain of Fibroblast growth factor 2 (Homo sapiens) (P09038 whole entry, looked up): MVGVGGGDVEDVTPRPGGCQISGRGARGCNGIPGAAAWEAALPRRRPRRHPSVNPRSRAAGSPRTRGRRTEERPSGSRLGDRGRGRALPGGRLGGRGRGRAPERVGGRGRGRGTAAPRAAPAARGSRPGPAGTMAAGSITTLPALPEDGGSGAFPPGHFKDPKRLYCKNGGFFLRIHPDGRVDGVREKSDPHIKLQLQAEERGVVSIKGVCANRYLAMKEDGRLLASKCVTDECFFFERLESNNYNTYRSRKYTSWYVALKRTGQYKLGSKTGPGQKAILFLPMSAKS
A short description of assay [7]: mitochondrial membrane potential change in A549 cells, profiling panel, cell-based, JC-1 fluorescence, basal, 24 h, 100 nL (AID 1138).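 Note: A549 lung adenocarcinoma cells under basal conditions with no added stimulus; test concentration not given here.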 The following applies: higher = more signal.
Another assay relates to Lefty1. As to the kind of experiment: Lefty1 binders on small-molecule microarrays, primary screen, biochemical, small-molecule microarray, 635/667 nm fluorescence (AID 1139). To be noted: small-molecule microarray binding, fluorescence 635/667; higher = more signal.
The test system of assay [8] is wheat germ agglutinin (Triticum aestivum), Alexa647-labelled. As to the kind of experiment: wheat germ agglutinin binders on compound microarrays, profiling panel, artefact control for SMM control-protein annotation, biochemical, small-molecule microarray, 635/667 nm fluorescence (AID 1140).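 Note: score merges 667 nm feature emission with signal to noise over triplicate slides.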 The following applies: WGA-A647 binding, 635 nm fluorescence, higher = more signal.

Assay [9] addresses Luciferin 4-monooxygenase (Photinus pyralis) (UniProt P08659). Description: firefly luciferase enzyme inhibitors, primary screen, biochemical, luminescence, purified enzyme, 2006 set (AID 1141).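 Note: cell-free assay with purified firefly luciferase at 100 ng per well in PBS; test concentration not given here.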 To be noted: SteadyGlo luminescence, 30 min, higher = more signal, called active from +8 up or from −8 down.
The subject of assay [10] is Wnt5a (protein binding on small-molecule microarray). Description: Wnt5a binders on small-molecule microarray, primary screen, biophysical, 635/667 nm fluorescence (AID 1142).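 Note: fluorescence read at 667 nm with signal to noise per printed feature.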 To be noted: 635 nm fluorescence, higher = more signal.
Assay [11] in a line: cell viability in Huh7 cells, primary screen, cytotoxicity control for HCV replication inhibitor project, CellTiter-Glo luminescence, basal, 48 h (AID 1143).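 Note: Huh7 hepatoma cells carrying a hepatitis C replication reporter with no stimulus; test concentration not given here.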 The following applies: Huh7 HCV replicon, higher = more signal, called active from +8 up or from −8 down.
Assay [12] is described as follows: P. aeruginosa biofilm formation inhibitors, primary screen, PAO1 strain, BacTiter-Glo luminescence, LB-PBS (AID 1144). To be noted: 12 h, higher = more signal.
Assay [13] can be described thus: CREB reporter modulators without forskolin, primary screen, cell-based, PC12, CRE-LacZ reporter, unstimulated (AID 1145). The following applies: no forskolin, luminescence, 4.5 h, higher = more signal, called active from +8 up or from −8 down.
Assay [14] is described as follows: CREB reporter modulators under forskolin, primary screen, cell-based, PC12, CRE-LacZ reporter, forskolin-stimulated (AID 1146).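 Note: PC12 cells with 6xCRE LacZ reporter stimulated by forskolin 10 µM; beta-galactosidase reporter signal reflecting CREB driven transcription.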 To be noted: luminescence, 4.5 h, higher = more signal, called active from +8 up or from −8 down.
The target in assay [15] is Streptavidin (Streptomyces avidinii) (UniProt P22629). As to the kind of experiment: streptavidin binders on small-molecule microarray, primary screen, artefact control for SMM compound annotation, biophysical, 635/667 nm fluorescence (AID 1147).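 Note: signal reflects streptavidin binding to arrayed compounds as a control protein.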 To be noted: streptavidin binding, higher = more signal.
Chain of Streptavidin (Streptomyces avidinii) (P22629 whole entry, looked up): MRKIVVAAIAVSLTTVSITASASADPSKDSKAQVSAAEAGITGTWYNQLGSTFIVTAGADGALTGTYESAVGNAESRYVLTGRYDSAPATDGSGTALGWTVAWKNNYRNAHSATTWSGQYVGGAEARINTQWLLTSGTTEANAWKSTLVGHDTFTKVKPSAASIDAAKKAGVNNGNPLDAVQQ
Assay [16] can be described thus: small-molecule binders of probe aInhba, primary screen, biochemical, small-molecule microarray, 635/667 nm fluorescence (AID 1148).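 Note: score merges 667nm spot fluorescence with signal-to-noise for antibody binding to printed compounds.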 The following applies: higher = more signal.
The target in assay [17] is Torsin-1A (Homo sapiens) (UniProt O14656). As to the kind of experiment: torsin A binders from cell lysate, primary screen, small-molecule microarray, wild-type, 635/667 nm (AID 1149). The following applies: COS7 hTOR1A-WT lysate, 635 nm fluorescence, higher = more signal.
Chain of Torsin-1A (Homo sapiens) (O14656 whole entry, looked up): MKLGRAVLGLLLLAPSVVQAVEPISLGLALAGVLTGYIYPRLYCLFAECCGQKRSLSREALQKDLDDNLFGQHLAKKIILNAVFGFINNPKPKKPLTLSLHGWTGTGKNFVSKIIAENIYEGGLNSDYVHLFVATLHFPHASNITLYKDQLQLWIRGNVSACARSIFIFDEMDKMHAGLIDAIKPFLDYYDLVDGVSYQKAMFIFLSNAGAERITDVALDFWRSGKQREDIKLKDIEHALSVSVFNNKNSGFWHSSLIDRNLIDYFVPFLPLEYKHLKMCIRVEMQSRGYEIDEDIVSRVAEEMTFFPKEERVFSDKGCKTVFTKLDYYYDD
Assay [18] has the same target. As to the kind of experiment: small-molecule binders of mutant TOR1A in lysate, primary screen, cell lysate, small-molecule microarray, COS7 lysate, 635/667 nm fluorescence (AID 1150).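 Note: score pools 667 nm emission and signal to noise measuring lysate protein binding.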 To be noted: COS7 hTOR1A mutant lysate, 635 nm fluorescence, higher = more signal.
Assay [19] concerns Sonic hedgehog protein (Shh). As to the kind of experiment: small-molecule binders of Shh protein, primary screen, biochemical, small-molecule microarray, 635/667 nm fluorescence (AID 1151).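 Note: Shh protein binding to compounds spotted on small-molecule microarray slides; score combines spot fluorescence intensity with signal-to-noise across triplicate slides.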 To be noted: small-molecule microarray binding, 635 nm fluorescence; higher = more signal.

Chain of Luciferin 4-monooxygenase (Photinus pyralis) (P08659 whole entry, looked up): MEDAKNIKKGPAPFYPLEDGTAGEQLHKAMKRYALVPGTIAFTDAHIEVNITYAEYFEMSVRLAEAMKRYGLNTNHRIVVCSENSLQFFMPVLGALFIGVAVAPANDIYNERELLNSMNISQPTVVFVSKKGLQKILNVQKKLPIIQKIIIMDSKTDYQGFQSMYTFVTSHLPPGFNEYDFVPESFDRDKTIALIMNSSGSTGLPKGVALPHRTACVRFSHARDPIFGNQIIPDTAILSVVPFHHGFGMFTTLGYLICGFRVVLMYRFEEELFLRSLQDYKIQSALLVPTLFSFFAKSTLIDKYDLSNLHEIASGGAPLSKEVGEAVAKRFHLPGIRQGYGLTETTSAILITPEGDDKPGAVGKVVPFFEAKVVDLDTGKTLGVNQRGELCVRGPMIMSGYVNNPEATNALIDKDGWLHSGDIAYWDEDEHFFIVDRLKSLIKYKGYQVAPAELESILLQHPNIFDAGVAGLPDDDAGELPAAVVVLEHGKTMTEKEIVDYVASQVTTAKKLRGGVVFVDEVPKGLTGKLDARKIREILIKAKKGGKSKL

Take `CO[C@H]1COC(=O)CC=C[C@@H](C)[C@H](OC)COC(=O)[C@@H]2CCCN2C(=O)CC=C[C@@H]1C`: the composite z-score in [1] was 0.118; in assay [2], -0.834; in [3], -0.145; in assay [4], -1.02; in [5] it was 1.39; in assay [6], 1.01. Also, the composite z-score in the assay on Lefty1 is 1.57; in assay [8], -0.483; in assay [10] it was -0.0779; in [15], -0.407; in assay [16], -0.186; in the assay with Torsin-1A (Homo sapiens) [17], 1.72. Moreover, the composite z-score in the assay with Torsin-1A (Homo sapiens) [18] is 2.49; in assay [19], 2.18. In addition, the z-score in [7] was 0.0624; in assay [9], -0.813 (inactive); in assay [11] it was 0.192 (inactive); in assay [12], 0.474 (inactive); in [13], 0.251 (inactive); in [14], -0.759 (inactive).

Consider `COC(=O)[C@H](C)NC(=O)CCC1CC(OC(=O)NCc2ccc3c(c2)OCO3)CC2(CCCC(COC(=O)NCCc3ccccc3OC)O2)O1` (stereo not given in full), for which the composite z-score is 0.911 in [1]; 0.638 in [2]; -0.122 in assay [3]; 0.626 in [4]; -0.0381 in assay [5]; -0.0304 in assay [6]. In addition, the composite z-score with Lefty1 is -0.0317; in assay [8] it was 0.817; in assay [10], -0.0418; in assay [15], -0.0673; in assay [16], -0.154; with Torsin-1A (Homo sapiens) [17], 0.465. For the same molecule, the composite z-score is 0.182 in the assay with Torsin-1A (Homo sapiens) [18] and -0.004 in assay [19]. For the same molecule, the z-score in [7] is 0.159; in [9], 0.559 (inactive); in assay [11], -0.643 (inactive); in assay [12], 0.301 (inactive); in [13] it was 0.0167 (inactive); in assay [14], 0.711 (inactive).

`CC(CCN1CCCCc2nc(C)c(C)cc21)=NOC[C@@H](O)COCc1ccco1`: the composite z-score in [1] is 0.111; in assay [2] it was -0.91; in assay [3], 0.0817; in assay [4], -0.426; in assay [5], 1.42; in assay [6] it was 1.98. Besides, the composite z-score in the assay with Lefty1 is 1.68; in assay [8], -0.466; in assay [10], 0.59; in assay [15], -0.555; in assay [16] it was -0.15; with Torsin-1A (Homo sapiens) [17] it was 3.74. The figures for the composite z-score (with Torsin-1A (Homo sapiens) [18]; in assay [19]) were 3.23 and 2.31, respectively. In addition, the z-score in assay [7] is 0.143; in [9], 0.357 (inactive); in [11], 0.159 (inactive); in assay [12], 0.676 (inactive); in assay [13], 0.662 (inactive); in assay [14], 0.758 (inactive).

Regarding `O=C1[C@H]2[C@H]3[C@H](O)[C@H](O)CC(=NOC[C@@H](O)COCc4ccco4)[C@H]3CC[C@H]2C(=O)N1C[C@@H]1CCCO1`, the composite z-score was 0.605 in assay [1]; 0.225 in assay [2]; -0.173 in assay [3]; -1.27 in [4]; 0.987 in [5]; 1.61 in assay [6]. Besides, the composite z-score in the assay with Lefty1 was 1.34; in [8] it was -0.23; in assay [10] it was 0.228; in assay [15], -0.0239; in assay [16] it was -0.111; with Torsin-1A (Homo sapiens) [17], 3.31. Besides, the composite z-score with Torsin-1A (Homo sapiens) [18] was 2.75; in [19], 0.793. Besides, the z-score in assay [7] is -0.644; in assay [9], 1.02 (inactive); in [11], 0.208 (inactive); in assay [12], -0.136 (inactive); in assay [13], 0.424 (inactive); in assay [14], 0.261 (inactive).

With `CCN1C(=O)[C@H]2[C@H]3[C@H](O)[C@H](O)CC(=O)[C@@H]3CC[C@H]2C1=O`, the composite z-score in assay [1] was 0.562; in assay [2], 0.899; in [3], -0.049; in assay [4] it was 0.583; in [5], 0.468; in assay [6], 0.226. The composite z-score with Lefty1 was 0.547; in assay [8], 0.187; in assay [10], 0.0774; in assay [15] it was 0.253; in assay [16] it was -0.0719; in the assay with Torsin-1A (Homo sapiens) [17], -0.109. Further, the composite z-score was 0.344 in the assay with Torsin-1A (Homo sapiens) [18] and 0.694 in [19]. In addition, the z-score in assay [7] was 1.39; in assay [9], -0.497 (inactive); in [11], 0.213 (inactive); in assay [12] it was -0.402 (inactive); in assay [13] it was -0.293 (inactive); in assay [14], -0.69 (inactive).

For the origin of these results see PubChem BioAssay.
